Laboratory results as given in PubChem BioAssay AID795 (NMMLSC, 2007).
Hit rate of the full screen: of about 24,000 compounds, about 130 (0.54%) were called active. The sample holds actives, similar compounds and a random draw of the others, so the mix is not that of the screen.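 How the source made its calls: active means side scatter shift above 30%; inactive means the rest.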 Square brackets hold non-standard residues; d marks the D form. Peptide text beside a SMILES is read from it. ξ: configuration not given here. ξV = CC(C)C(N)C(=O)O

Assay: activators of LNCaP prostate cell differentiation, primary screen, flow cytometry side scatter (AID 795);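 further: androgen-responsive LNCaP prostate cancer cells in charcoal-stripped serum medium; percent of cells past a gate set so DMSO wells show 10% shift; higher shift means more granular cells and more differentiation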
Settings: 4 d, at 10 µM, active compounds read high

Side scatter shift, inactive:
O=C(CCn1c(=S)[nH]c2ccccc2c1=O)NCCCN1CCCC1=O 6%
O=C1CSC(c2cccc(F)c2)N1c1ccccc1F (stereo not given) 8%
Cc1c2cn[nH]c(=O)c2c(C)n1Cc1ccc(F)cc1 2%
CCOC(=O)CSc1nc2c(c(=O)n(C)c(=O)n2C)n1Cc1ccccc1F 11%
CC1(C)CC(O)C(CCC(O)c2ccccc2)C(C)(C)N1 (stereo not given) 5%
S=C1SCN(CCN2CCOCC2)CN1Cc1ccccc1 18%
CCOC(=O)N1CCN(C(=O)c2ccc(S(=O)(=O)c3ccc(C)cc3)c(NC(C)=O)c2)CC1 8%
Cc1nc2nc(SCC(=O)NCc3ccco3)nn2c(C)c1Cc1ccccc1 4%
CCCOC(=O)c1[nH]c2c(c1C)C(=O)CC(c1cc(OC)c(OC)c(OC)c1)C2 (stereo not given) 11%
CN(Cc1ccccc1)C(=O)CCNC(=O)Cn1cnc2ccccc2c1=O 6%
CCn1c(=O)cc(SCC(=O)NCc2ccc3c(c2)OCO3)c2ccccc21 20%
Cc1ccc(NC(=O)c2nc[nH]c2C(=O)N2CCCCC2)c(C(=O)c2ccccc2)c1 14%
c1ccc(CCn2nnnc2CN2CCN(C3CCCC3)CC2)cc1 14%
NC(=O)CSC1=Nc2ccccc2C2=NC(CCC(=O)NCc3ccc(F)cc3)C(=O)N12 (stereo not given) 0%
COc1cc2[nH]c(=O)n(CCC(=O)NC3CCN(Cc4ccccc4)CC3)c(=O)c2cc1OC 2%
COc1nc(Oc2ccc(=O)n(C)n2)nc(N(C)C)n1 10%
Cc1ccc(C(=O)N(CN2CCCC2=O)c2ccc(F)cc2)cc1 15%
CCOC(=O)Nc1ccccc1N1C(=O)c2ccccc2C1=O 8%
Cc1nc2ccccc2c2oc(C(=O)NCC3CCCO3)cc12 (stereo not given) 11%
O=C1N=C(N2CCOCC2)CS1 16%
Cc1ccc(N2CCN(c3ccc(C)cc3)C2c2ccccn2)cc1 16%
COc1ccc(CCNC(=O)c2ccc3c(c2)NC(=O)C(N2CCOCC2)S3)cc1OC (stereo not given) 18%
CCOc1ccccc1NC(=O)c1cc(S(=O)(=O)N2CCC3(CC2)OCCO3)ccc1F 7%
COC(=O)c1[nH]c2ccccc2c1NS(=O)(=O)c1ccc(OC)cc1OC 10%
O=C(Nn1cnc2ccccc2c1=O)c1ccc(F)cc1Cl 9%
CC(=O)c1c(N)n(C)c(=O)n(C)c1=O 0%
CC1Cc2nc(SCC(=O)Nc3ccccc3F)n(C)c(=O)c2S1 (stereo not given) 7%
CC(=O)Nc1cc2ccc(OC(C)=O)cc2oc1=O 10%
Cc1ccccc1N1CC(c2nc3ccccc3[nH]2)CC1=O (stereo not given) 6%
CCCCn1c(=S)[nH]c2ncccc2c1=O 3%
CCCC(=O)N1c2ccccc2NC2=C(C(=O)CCC2)C1c1ccc(F)cc1 (stereo not given) 12%
O=C(OCc1ccccc1F)c1ccc2c(c1)OCCO2 10%
COc1cc(OC)cc(-c2nc3nc(C)c(CCC(=O)NCc4ccco4)c(C)n3n2)c1 5%
COc1cccc(C(=O)Nc2c3c(nn2-c2cccc(C)c2C)CS(=O)(=O)C3)c1OC 8%
Cc1nc(NC(=O)C23CCC(C)(C(=O)O2)C3(C)C)sc1C (stereo not given) 4%
O=C(CC(Cc1ccccc1)C(=O)O)NCCc1ccc2c(c1)OCO2 (stereo not given) 6%
CCC(C)Sc1nnc(-c2c[nH]c3ccccc23)n1CCOC (stereo not given) 6%
CC(NC(=O)c1ccc(Cl)cc1)C(=O)N1CCCCC1 (stereo not given) 5%
Cc1cc(C)nc(-n2nc(C)cc2NC(=O)c2ccc(Br)o2)n1 9%
C=CCn1c(=N)n(CC(O)COc2ccc(OC)cc2)c2ccccc21 (stereo not given) 8%
CCOc1ccc(C(=O)N(Cc2ccc(N(C)C)cc2)C2CCS(=O)(=O)C2)cc1 (stereo not given) 12%
Nc1c(C(=O)NCc2ccccc2)nnn1Cc1cccc(Cl)c1 24%
O=C(NCCCN1CCOCC1)c1cc(-c2ccc(Cl)cc2)on1 8%
Cn1c(CNC(=O)C(C)(C)C)nc2ccccc21 3%
O=c1c(-c2ccccc2)coc2c(CN3CCOCC3)c(O)ccc12 9%
CCCCN(CC)CCCNC(=O)CS(=O)(=O)Cc1nc(-c2cccc(OC)c2)oc1C 7%
Cc1cccc(CSc2nnc(Cn3c(=O)sc4ccccc43)n2C)c1 9%
CC(=O)NC(C(=O)NCC(N)=O)C(C)C (stereo not given) (Ac-[ξV]-Gly-NH2) 7%
Cc1ccc(C)c(NC(=O)CSc2nnc(Cc3cccn3C)n2-c2ccc(F)cc2)c1 12%
COCCN(CC(=O)Nc1ccccc1C)S(=O)(=O)c1ccc(S(=O)(=O)N2CCCC2)cc1 3%
O=C(NCCc1ccc(Cl)cc1)C1CC(=O)N(C2CCCCC2)C1 (stereo not given) 24%
COc1ccccc1NC(=O)C1=C(C)Nc2ncnn2C1c1ccc(C)o1 (stereo not given) 16%
Clc1ccc(Cn2ncc3c(NCc4cccnc4)ncnc32)cc1 11%
CCOc1c(OC)cc(C2C(C#N)=C(N)Oc3n[nH]c(-c4ccncc4)c32)cc1OC (stereo not given) 4%
O=C(C1CC1)N1CCN=C1SCc1ccc(Cl)cc1 11%
COc1cccc(NS(=O)(=O)c2ccc3[nH]cc(C(=O)NCCCOC(C)C)c(=O)c3c2)c1 11%
C/C(=C(\C#N)C(=O)NCCCN1CCOCC1)N(C)C 13%
CCCN1CCN(C(=O)Cn2ncc3ccccc32)CC1 6%
Cc1ccc(-c2nnc(SC(C)C#N)n2N)cc1 (stereo not given) 11%
COc1ccc(N=Cc2c(O)[nH]c3ccccc23)cc1OC 15%
O=C(CSc1nc2ncccc2[nH]1)Nc1ccc2c(c1)OCCO2 3%
Cc1cc(C(=O)NCCCc2ccccc2)no1 4%
CC1(C)C(=O)Nc2ccccc2N1C(=O)COC(=O)Cn1cnc2ccccc2c1=O 7%

Side scatter shift, active:
COc1ccc(OC)c(N=Cc2c(O)[nH]c3ccccc23)c1 48%
COc1ccc(CC(=O)Nc2ccc(-c3nnc(-c4ccc(C)cc4)o3)cc2)cc1 37%
